Among the data in PubChem BioAssay (NCATS) are outcome and Potency values, retold here.

Experiment [1] can be described thus: Cytometric Cell-Based qHTS for Inhibitors of the mTORC1 Signaling Pathway in MEF (Tsc2-/-, p53-/-) Cells (AID 2660).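 Further: Tsc2 and p53 null MEFs carrying empty vector with compound for 24 h; percent of cells above a phospho-rpS6 to PI ratio cutoff in each well; series mostly up to about 38 µM.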 The gist of the method:
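Cells are plated, treated with compound for 24 hrs at 37 degree Celsius, then fixed, blocked and immunostained for phospho-rpS6 Ser235/236. Propidium iodide counterstain follows. Per-well % positive cells is derived from the PI-normalized phospho-S6 signal.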
In general terms: qHTS replaces the single test concentration by a dilution series.

Experiment [2] can be described thus: High Content Imaging Cell-Based qHTS for Inhibitors of the mTORC1 Signaling Pathway in MEF (Tsc2-/-, p53-/-) Cells (AID 2666).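 Further: percent of cells scored positive for phospho-rpS6 Ser235/236 immunostaining by imaging.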 The gist of the method: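 MEF Tsc2-/- p53-/- (empty vector), DMEM/10% FBS; cpd 24 h 37 °C; PFA fix, Alexa-488 p-rpS6 S235/236 Ab, Hoechst; imaged; rapamycin-defined inhibition; % positive cells/well.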
Experiment [3] can be described thus: High Content Imaging Cell-Based qHTS for Inhibitors of the mTORC1 Signaling Pathway in MEF Cells (AID 2667). Further: potency means the concentration at half of the fitted maximal effect. In short, it runs like this: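 Read-out is the share of phospho-rpS6-positive cells per well, from Hoechst-normalized Alexa-488 Ser235/236 staining imaged on IN Cell. Cells: WT Tsc2-expressing Tsc2-/-, p53-/- MEFs exposed to compound for 24 hrs.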
The nature of experiment [4]: Cytometry Cell-Based qHTS for Inhibitors of the mTORC1 Signaling Pathway in MEF cells (AID 2668). Further: potency means the concentration at half of the fitted maximal effect. The gist of the method:
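Tsc2-/-, p53-/- MEFs re-expressing WT Tsc2; cpd 24 hrs, 37 degree Celsius; PFA fix, Alexa-488 p-rpS6 (Ser235/236) Ab 2 hrs RT, PI counterstain; Acumen 488nm scan; p-S6/PI ratio → % positive cells; PI count = viability.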

The target of experiment [5] is Ubiquitin carboxyl-terminal hydrolase 2 (Homo sapiens) (UniProt O75604). The experiment is described as follows: qHTS Validation Assay for Inhibitors of Ubiquitin-specific Protease USP2a Using CHOP2 as the Reporter (AID 463106). In short, it runs like this:
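Fluorescence read-out at Ex 485nm/Em 531nm after 60min RT, following addition of 25nM Ub-CHOP2 plus 25nM reporter substrate to USP2 core (10nM) pretreated 30min with compound. Data normalized to NEM full inhibition; concentration-response curves fitted.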

Experiment [6] addresses DNA polymerase III PolC-type (Bacillus subtilis (strain 168)) (UniProt P13267). Put plainly: qHTS Validation Assay for the Inhibitors of DNA Replication in Gram-Positive Bacteria (AID 485295).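 Further: reconstituted holoenzyme with PolC plus beta clamp SSB and primase; PicoGreen fluorescence of double-stranded DNA made on primed circular M13 template; series mostly up to about 57 µM.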 In short, it runs like this: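 First, compound is mixed with the reconstituted replication complex and held at room temperature. Next, circular single-stranded M13Gori with nucleotides starts synthesis. Finally, PicoGreen in EDTA halts the reaction and stains double-stranded product for fluorescence reading.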

For experiment [7], the target named is Tumor susceptibility gene 101 protein (Homo sapiens) (UniProt Q99816). Put plainly: qHTS Validation Assay for Iinhibitors of HIV-1 Budding by Blocking the Interaction of PTAP/TSG101 (AID 485342; calls by dose curve). The gist of the method:
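Binding of a FITC-tagged PTAP-motif peptide (50 nM) to the Tsg101 binding domain (10 uM) is monitored by fluorescence polarization. Compounds are pin-delivered before peptide addition, and incubation runs 20 min at room temperature.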

The nature of experiment [8]: qHTS Validation Assay to Find Inhibitors of Chronic Active B-Cell Receptor Signaling (AID 485345; active means well fitted curve in the direction sought with a large enough effect in the main read-out, with a control signal flat, not every such curve was filed as active). The gist of the method:
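TMD8 ABC-DLBCL cells stably carrying doxycycline-inducible IkappaBalpha–green luciferase fusion plus unfused red luciferase; compounds 46 uM to 3 nM, 4 h at 37C with doxycycline. Corrected green/red luminescence ratio normalized to 10 uM MG-132 and basal cell wells; curves fitted.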

The target in experiment [9] is Beta-2 adrenergic receptor (Homo sapiens) (UniProt P07550). Put plainly: qHTS validation assay of beta-arrestin-biased ligands of beta2-adrenergic receptor (AID 485366). In short, it runs like this:
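Compound series up to 46 microM applied to beta2-AR/beta-arrestin Tango cells, 18 hr, 37 degrees C, 5% CO2. Read-out: tTA-driven luciferase luminescence, converted to %Activity; concentration-response curves assigned curve classes.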

The target of experiment [10] is Thioredoxin reductase 1, cytoplasmic (Rattus norvegicus) (UniProt O89049). Put plainly: qHTS Assay for Substrates of Mammalian Selenoprotein Thioredoxin Reductase 1 (TrxR1) (AID 488772).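 Further: series mostly up to about 57 µM; a drop in NADPH fluorescence below the no-compound background marks a TrxR1 substrate.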 In short, it runs like this: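 In this dual-purpose format, potential substrates are identified from the first fluorescence read after selenite addition, not from the 8-minute delta. Rat enzyme is preincubated with NADPH and then with compound at ~22 deg C.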
Chain of Thioredoxin reductase 1, cytoplasmic (Rattus norvegicus) (O89049 whole entry, looked up): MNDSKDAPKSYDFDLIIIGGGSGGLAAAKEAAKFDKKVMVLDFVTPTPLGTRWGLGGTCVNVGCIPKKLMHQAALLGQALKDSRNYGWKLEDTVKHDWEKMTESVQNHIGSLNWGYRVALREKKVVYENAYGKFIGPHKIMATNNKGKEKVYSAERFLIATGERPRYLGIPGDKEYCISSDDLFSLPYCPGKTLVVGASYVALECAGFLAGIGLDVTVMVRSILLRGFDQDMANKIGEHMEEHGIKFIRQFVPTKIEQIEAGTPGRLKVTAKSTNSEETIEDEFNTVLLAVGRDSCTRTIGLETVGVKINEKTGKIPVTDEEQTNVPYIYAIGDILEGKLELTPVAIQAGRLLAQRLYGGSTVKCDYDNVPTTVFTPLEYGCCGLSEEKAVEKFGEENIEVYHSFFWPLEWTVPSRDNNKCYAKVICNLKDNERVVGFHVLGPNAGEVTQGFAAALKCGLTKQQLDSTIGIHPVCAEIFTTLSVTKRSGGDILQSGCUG

Experiment [11] addresses Flap endonuclease 1 (Homo sapiens) (UniProt P39748). Put plainly: qHTS Validation Assay for the Inhibitors of Human Flap endonuclease 1 (FEN1) (AID 488816). In short, it runs like this:
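Enzyme reagent 10 nM; cpds pinned; 15 min RT preinc.; substrate 50 nM final; reads t=0 and 15 min; no-enzyme buffer wells as neg. control; normalized data, 4-parameter Hill fit.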

In experiment [12] the target is M-phase phosphoprotein 8 (Homo sapiens) (UniProt Q99549). Put plainly: qHTS Validation Assay for Inhibitors for MPP8 Chromodomain Interactions with Methylated Histone Tails (AID 488949).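 Further: 50 nM MPP8 with 50 nM peptide preformed then compounds added for 30 min; AlphaScreen signal from MPP8 chromodomain bound to biotinylated H3K9me3 peptide; top concentration of the series differs between compounds; nearly all actives have a fitted effect of over 55% in size.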 In short, it runs like this:
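50 nM MPP8 + 50 nM b-H3K9me3 peptide, PBS pH 7.4/0.01% Tween-20, 30 min RT; + cpd 30 min RT; + AlphaScreen donor/Ni-chelate acceptor beads 10 ug/mL final, 30 min dark; luminescence read.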

Experiment [13] deals with Chromobox protein homolog 1 (Homo sapiens) (UniProt P83916). The experiment is described as follows: qHTS Validation Assay for Inhibitors of HP1-beta Chromodomain Interactions with Methylated Histone Tails (AID 488953). Further: nearly all actives have a fitted effect of over 50% in size. Further: potency means the concentration at half of the fitted maximal effect. The gist of the method: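 AlphaScreen proximity readout: streptavidin donor and Ni-chelate acceptor beads, 10 ug/mL final, 30 min dark, RT. Complex of 50 nM HP1-beta and 50 nM b-H3(1-18)K9me3 formed 30 min, then compound-treated 30 min; PBS pH 7.4/0.01% Tween-20.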
Chain of Chromobox protein homolog 1 (Homo sapiens) (P83916 whole entry, looked up): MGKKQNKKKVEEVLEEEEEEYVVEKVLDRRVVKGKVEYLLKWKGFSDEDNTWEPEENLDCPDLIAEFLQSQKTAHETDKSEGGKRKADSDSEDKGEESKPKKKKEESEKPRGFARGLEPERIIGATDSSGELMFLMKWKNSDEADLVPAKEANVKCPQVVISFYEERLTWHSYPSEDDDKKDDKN

For experiment [14], the target named is Thioredoxin reductase 1, cytoplasmic (Rattus norvegicus) (UniProt O89049). Put plainly: qHTS Assay for Inhibitors of Mammalian Selenoprotein Thioredoxin Reductase 1 (TrxR1) (AID 488773). Further: nearly all actives have a fitted effect of over 40% in size. Further: potency means the concentration at half of the fitted maximal effect. The note with it: Potency: inhibition. The gist of the method: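 Inhibition is scored from the loss of NADPH fluorescence between first and last reads of an 8-min kinetic run. Selenite (400 uM) was the substrate, added after 15 min compound preincubation at room temperature.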

Experiment [15] in a line: Validation screen for small molecules that induce DNA re-replication in MCF 10A normal breast cells (AID 463097). Further: nearly all actives have a fitted effect of over 60% in size. The gist of the method: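 Image-based qHTS: normal breast cells are incubated with compound for 48 hr, stained with Hoechst, and scanned for total nuclear fluorescence. Compounds raising the fraction of nuclei with elevated DNA content count as re-replication inducers.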

Experiment [16] can be described thus: Quantitative high throughput screen for delayed death inhibitors of the malarial parasite plastid, 96 hour incubation (AID 488745).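 Further: luciferase-expressing P. falciparum in erythrocytes at 2% hematocrit and 0.1% parasitemia; series mostly up to about 29 µM; nearly all actives have a fitted effect of over 70% in size.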 The gist of the method:
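Luciferase-expressing P. falciparum, infected RBCs 2% Hct/0.1% parasitemia (final); 96 h cpd exposure, 37 C, 5% CO2; RPMI 1640 + 0.5% Albumax, bicarbonate, gentamycin. Readout: luminescence loss = growth inhibition.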

Results filed as inconclusive are left out. Activity calls are given as the source filed them. Unless noted, the call rests on the fitted dose curve; in most records, active means well fitted curve in the direction sought with a large enough effect; inconclusive means small, poorly fitted or top-dose-only effect, or another doubt; inactive means no such curve, though single readings can be large; an effect the other way counts as inactive or inconclusive.

Chain of M-phase phosphoprotein 8 (Homo sapiens) (Q99549 whole entry, looked up): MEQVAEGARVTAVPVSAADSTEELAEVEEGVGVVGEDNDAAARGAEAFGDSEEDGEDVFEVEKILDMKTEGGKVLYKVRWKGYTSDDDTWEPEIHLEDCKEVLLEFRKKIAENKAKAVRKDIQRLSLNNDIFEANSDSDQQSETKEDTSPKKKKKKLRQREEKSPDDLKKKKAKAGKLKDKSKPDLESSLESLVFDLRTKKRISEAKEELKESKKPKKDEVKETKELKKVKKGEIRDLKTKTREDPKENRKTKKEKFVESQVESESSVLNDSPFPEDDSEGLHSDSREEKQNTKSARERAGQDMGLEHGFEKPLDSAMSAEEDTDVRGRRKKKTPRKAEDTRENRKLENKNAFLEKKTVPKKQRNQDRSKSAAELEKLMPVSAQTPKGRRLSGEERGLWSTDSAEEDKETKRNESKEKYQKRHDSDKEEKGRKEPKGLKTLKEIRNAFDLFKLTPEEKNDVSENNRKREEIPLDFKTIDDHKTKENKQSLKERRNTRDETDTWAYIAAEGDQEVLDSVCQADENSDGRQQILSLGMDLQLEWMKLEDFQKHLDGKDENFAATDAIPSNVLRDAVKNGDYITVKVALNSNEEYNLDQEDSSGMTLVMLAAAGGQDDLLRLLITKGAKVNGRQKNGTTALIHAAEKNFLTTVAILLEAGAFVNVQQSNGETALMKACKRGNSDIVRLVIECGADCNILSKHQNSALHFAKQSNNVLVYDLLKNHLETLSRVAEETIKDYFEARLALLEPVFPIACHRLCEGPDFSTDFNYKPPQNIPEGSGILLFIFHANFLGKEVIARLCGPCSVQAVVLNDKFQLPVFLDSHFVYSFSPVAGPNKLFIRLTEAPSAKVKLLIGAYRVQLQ
Chain of Tumor susceptibility gene 101 protein (Homo sapiens) (Q99816 whole entry, looked up, the tested form may be a part): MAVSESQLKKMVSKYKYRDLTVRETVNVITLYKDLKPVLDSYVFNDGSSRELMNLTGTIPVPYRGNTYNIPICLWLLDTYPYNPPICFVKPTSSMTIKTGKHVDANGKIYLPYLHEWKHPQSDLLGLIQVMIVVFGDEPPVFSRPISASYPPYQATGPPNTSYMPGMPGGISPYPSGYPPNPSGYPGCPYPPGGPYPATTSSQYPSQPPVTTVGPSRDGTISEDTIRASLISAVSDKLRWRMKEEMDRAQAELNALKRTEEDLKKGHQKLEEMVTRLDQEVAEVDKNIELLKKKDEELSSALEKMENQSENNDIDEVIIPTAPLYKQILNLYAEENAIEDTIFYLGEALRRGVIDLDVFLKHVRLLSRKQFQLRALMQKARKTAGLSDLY
Chain of Flap endonuclease 1 (Homo sapiens) (P39748 whole entry, looked up): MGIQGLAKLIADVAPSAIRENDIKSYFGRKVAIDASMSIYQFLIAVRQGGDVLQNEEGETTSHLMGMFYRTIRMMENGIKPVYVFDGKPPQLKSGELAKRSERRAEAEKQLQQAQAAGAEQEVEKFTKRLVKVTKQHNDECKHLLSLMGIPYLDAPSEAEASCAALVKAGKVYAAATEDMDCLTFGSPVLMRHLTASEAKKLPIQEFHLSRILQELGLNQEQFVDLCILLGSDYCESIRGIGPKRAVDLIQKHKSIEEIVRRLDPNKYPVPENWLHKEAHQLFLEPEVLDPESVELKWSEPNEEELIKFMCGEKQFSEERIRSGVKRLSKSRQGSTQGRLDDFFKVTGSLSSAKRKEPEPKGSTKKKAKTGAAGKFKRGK
Chain of Beta-2 adrenergic receptor (Homo sapiens) (P07550 whole entry, looked up): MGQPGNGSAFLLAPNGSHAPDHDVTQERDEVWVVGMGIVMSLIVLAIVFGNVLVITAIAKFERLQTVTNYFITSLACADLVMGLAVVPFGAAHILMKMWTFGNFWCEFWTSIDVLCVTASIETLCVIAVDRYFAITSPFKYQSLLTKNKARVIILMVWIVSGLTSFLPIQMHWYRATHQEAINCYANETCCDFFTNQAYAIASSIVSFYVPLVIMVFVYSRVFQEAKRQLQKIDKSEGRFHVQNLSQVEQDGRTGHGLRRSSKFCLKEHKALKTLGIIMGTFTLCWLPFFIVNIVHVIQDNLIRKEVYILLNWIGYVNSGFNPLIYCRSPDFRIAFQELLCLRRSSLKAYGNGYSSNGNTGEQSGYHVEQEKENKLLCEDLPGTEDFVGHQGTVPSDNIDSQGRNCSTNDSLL
Chain of DNA polymerase III PolC-type (Bacillus subtilis (strain 168)) (P13267 whole entry, looked up): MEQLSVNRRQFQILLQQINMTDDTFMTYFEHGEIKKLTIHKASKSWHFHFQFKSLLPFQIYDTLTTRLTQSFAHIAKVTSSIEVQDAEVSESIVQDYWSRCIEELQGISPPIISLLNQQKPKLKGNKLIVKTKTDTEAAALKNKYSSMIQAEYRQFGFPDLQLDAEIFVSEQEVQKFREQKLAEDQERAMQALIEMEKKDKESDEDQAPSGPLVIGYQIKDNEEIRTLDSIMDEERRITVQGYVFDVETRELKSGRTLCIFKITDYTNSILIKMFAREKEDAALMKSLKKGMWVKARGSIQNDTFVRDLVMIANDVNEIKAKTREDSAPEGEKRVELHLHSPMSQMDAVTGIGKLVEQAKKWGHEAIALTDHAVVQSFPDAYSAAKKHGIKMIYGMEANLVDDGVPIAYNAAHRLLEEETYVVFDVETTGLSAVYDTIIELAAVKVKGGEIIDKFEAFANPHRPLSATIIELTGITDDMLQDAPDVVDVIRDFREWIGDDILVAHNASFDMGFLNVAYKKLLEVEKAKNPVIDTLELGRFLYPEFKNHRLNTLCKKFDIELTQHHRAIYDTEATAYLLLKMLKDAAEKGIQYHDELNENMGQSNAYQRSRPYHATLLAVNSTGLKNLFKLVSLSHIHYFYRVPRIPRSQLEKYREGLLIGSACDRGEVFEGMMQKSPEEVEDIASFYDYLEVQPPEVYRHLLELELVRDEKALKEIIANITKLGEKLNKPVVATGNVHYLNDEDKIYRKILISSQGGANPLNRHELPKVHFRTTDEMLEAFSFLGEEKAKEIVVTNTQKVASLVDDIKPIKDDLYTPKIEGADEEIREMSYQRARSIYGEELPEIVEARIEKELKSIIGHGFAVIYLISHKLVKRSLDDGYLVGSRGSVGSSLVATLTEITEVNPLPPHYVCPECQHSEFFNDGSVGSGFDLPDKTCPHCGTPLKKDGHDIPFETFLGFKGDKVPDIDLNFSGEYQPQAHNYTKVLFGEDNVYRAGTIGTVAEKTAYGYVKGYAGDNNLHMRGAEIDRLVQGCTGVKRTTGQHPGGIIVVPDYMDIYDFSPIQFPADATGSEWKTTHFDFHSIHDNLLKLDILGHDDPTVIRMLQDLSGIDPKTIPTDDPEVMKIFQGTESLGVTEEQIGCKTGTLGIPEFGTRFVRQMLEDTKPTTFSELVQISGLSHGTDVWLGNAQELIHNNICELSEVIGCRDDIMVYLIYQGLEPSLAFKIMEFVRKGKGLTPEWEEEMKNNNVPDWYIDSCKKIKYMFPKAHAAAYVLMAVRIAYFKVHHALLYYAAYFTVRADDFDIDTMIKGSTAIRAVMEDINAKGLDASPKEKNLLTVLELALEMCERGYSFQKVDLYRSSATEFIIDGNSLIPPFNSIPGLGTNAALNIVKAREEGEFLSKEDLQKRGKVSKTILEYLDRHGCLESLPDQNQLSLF
Chain of Ubiquitin carboxyl-terminal hydrolase 2 (Homo sapiens) (O75604 whole entry, looked up): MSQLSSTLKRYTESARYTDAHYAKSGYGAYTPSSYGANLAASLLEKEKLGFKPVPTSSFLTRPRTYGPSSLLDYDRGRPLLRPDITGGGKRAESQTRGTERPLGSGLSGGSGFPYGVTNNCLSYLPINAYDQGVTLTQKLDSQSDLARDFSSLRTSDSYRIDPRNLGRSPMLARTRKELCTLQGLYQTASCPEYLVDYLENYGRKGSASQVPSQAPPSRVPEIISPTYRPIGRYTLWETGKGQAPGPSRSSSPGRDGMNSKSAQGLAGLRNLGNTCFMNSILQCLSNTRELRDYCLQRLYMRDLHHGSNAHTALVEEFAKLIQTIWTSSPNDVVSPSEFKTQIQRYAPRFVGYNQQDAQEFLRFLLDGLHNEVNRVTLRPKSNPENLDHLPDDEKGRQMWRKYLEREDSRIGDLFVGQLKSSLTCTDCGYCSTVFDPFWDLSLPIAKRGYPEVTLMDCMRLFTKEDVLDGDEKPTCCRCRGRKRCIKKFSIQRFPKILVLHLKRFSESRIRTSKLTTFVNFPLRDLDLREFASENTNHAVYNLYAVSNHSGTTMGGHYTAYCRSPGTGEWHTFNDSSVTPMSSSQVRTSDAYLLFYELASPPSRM

In the case of `Cc1cc(NC2CCCCC2)nc(-n2nc(C)cc2C)n1`, the call in experiment [1], in experiment [7], in experiment [8] and in experiment [9] was inactive. In addition, the Potency entry in experiment [2], in experiment [3], in [4], in [5], in experiment [6] and in experiment [10] was “inactive” throughout. Besides, the Potency entry in [11], in experiment [12] and in experiment [13] was “inactive” in each case.

For the molecule `COc1ccc2c(c1)CCC1C2CC[C@@]2(C)C1CC[C@@H]2NCCCCCCN1C(=O)CCC1=O` (some centres undefined), the molecule was called inactive in experiment [1], in experiment [7] and in [9]. For the same molecule, the Potency entry in experiment [2], in experiment [5], in [6], in experiment [10], in experiment [14] and in experiment [11] was “inactive” in each case. The Potency entry in [12] and in experiment [13] was “inactive” throughout. The Potency in [3] is 3.69 µM (active); in experiment [4], 4.65 µM (active).

For `CC1OC1P(=O)(O)O` (centres undefined), the molecule was classed as inactive in experiment [1], in experiment [7], in experiment [8] and in experiment [9]. The Potency result in experiment [2], in [3], in experiment [4], in experiment [5], in experiment [6] and in experiment [10] was “inactive” in each case. The Potency result in experiment [14] and in experiment [11] was “inactive” in each case.

As for `CN(C)CCCO[C@@H]1[C@H]2OC(C)(C)O[C@H]2O[C@@H]1[C@H](O)CO`, the call in [1], in experiment [7], in experiment [8] and in experiment [9] was inactive. Besides, the Potency result in experiment [2], in experiment [3], in [4], in experiment [5], in experiment [6] and in experiment [10] was “inactive” in each case. In addition, the Potency result in [14], in experiment [11] and in experiment [12] was “inactive” each time.

Take `CN1CCc2cc(O)c(O)cc2C(c2ccccc2)C1` (centres undefined): the outcome in experiment [1], in experiment [7], in experiment [8] and in [9] was inactive. The Potency result in experiment [2], in experiment [15], in experiment [5], in experiment [6], in [16] and in experiment [10] was “inactive” each time. For the same molecule, the Potency result in experiment [11], in [12] and in [13] was “inactive” each time.

For the molecule `Cc1ccc(S(=O)(=O)/C=C/C#N)cc1`, the molecule was classed as inactive in experiment [1], in experiment [7] and in experiment [9]. The Potency entry in experiment [2], in [3], in experiment [5], in experiment [6], in [10] and in experiment [11] was “inactive” throughout. Moreover, the Potency result in experiment [12] was “inactive”. For the same molecule, the Potency in experiment [14] was 0.238 µM (active); in experiment [13], 39.8 µM (active).

As for `Nc1nc(Nc2ccccc2)nc2c1ncn2[C@@H]1O[C@H](CO)[C@@H](O)[C@H]1O`, the molecule was called inactive in [1] and in experiment [9]. Moreover, the Potency entry in [2], in experiment [3], in [4], in [5], in experiment [6] and in experiment [10] was “inactive” in each case. The Potency entry in experiment [14], in experiment [11], in experiment [12] and in [13] was “inactive” in each case.

As to `Nc1ncnc2c1c(I)cn2[C@@H]1C[C@H](N)[C@@H](O)[C@H]1O`, the outcome in [1] and in [9] was inactive. Moreover, the Potency entry in experiment [2], in experiment [3], in experiment [5], in experiment [6], in experiment [10] and in [14] was “inactive” throughout. The Potency entry in [11], in [12] and in [13] was “inactive” each time.

With `O=C1/C(=C/c2ccsc2)CC/C1=C\c1cccs1`, the result in experiment [1] and in [9] was inactive. The Potency entry in [2], in experiment [3], in experiment [4], in experiment [5], in experiment [6] and in experiment [10] was “inactive” throughout. Also, the Potency result in experiment [11] and in [12] was “inactive” in each case.
